Pf growth 96h = P. falciparum growth inhibition at 96 hour, primary screen for plastid delayed-death inhibitors | P. falciparum luciferase reporter growth, 96 h | Potency, µM (titrated, usually from 28.7 µM), without a hit: at the top dose activity change, negative = inhibition, usual class: inhibitors | 320,000 compounds, 6.9% hits | AID 504834; also: potency is read from the fitted curve at half-maximal effect; % is scaled to controls: 0 for no effect and ±100 for the full control effect
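Cell-based qHTS: luciferase-tagged P. falciparum in erythrocytes (2% hematocrit, 0.05% parasitemia final) incubated with compounds for 96 hours, 37 C, 5% CO2; luciferase detection reagent then added and luminescence measured.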
HCMV antiviral = inhibitors of human cytomegalovirus; AID 1259415; activity change, negative = inhibition, % at 57.5 µM; HFF cells, HCMV-luciferase reporter, 72 h; hits give low values; 410,000 compounds, 4.5% hits; in the data active = activity change below about -60%; inconclusive = no clear call, values can overlap the other calls; inactive = above about -39%; also: % is scaled to controls: 0 for no effect and ±100 for the full control effect
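Steps: HFFs plated, 16 h 37C; compounds added; HCMV-luciferase added to MOI 1 PFU/cell; 72 h 37C; OneGlo reagent, 5 min room temperature; luminescence read, normalized to controls.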
CHX counter = counter-screen for Shiga toxin inhibitors: cycloheximide protein synthesis inhibition. cell reporter, cycloheximide protein synthesis inhibition counterscreen. max response, %. 300,000 compounds, 12% hits. AID 2314; in the data active = max response mostly above about 13%, no sharp cut-off; inactive = mostly below about 14%; also: read at 38.3 µM for the half of the compounds with a filed dose; 0% is about no effect
Pf growth 48h = inhibits P. falciparum growth in the first generation, 48 h; P. falciparum luciferase growth in erythrocytes, 48 h; Potency, µM (doses to about 28.7 µM), for the others: at the top dose activity change, negative = inhibition, hits mostly inhibitors; 310,000 compounds, 5.9% hits; also: potency is read from the fitted curve at half-maximal effect; % is scaled to controls: 0 for no effect and ±100 for the full control effect
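A one-generation exposure of luciferase-tagged malaria parasites in RPMI 1640/Albumax erythrocyte culture, 37 C and 5% CO2. Inhibition is inferred from decreased luminescence after adding detection reagent.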
Shiga inhibitor = Shiga toxin inhibition; Vero cells, Shiga toxin protein synthesis inhibition reporter; inhibition, % at 38.7 µM; 290,000 compounds, 9.2% hits; AID 2315; in the data active = inhibition mostly above about 28%, no sharp cut-off; inactive = mostly below about 43%; also: 0% is about no effect
HCV inh = blocks hepatitis C virus | Huh7.5.1 HCVcc-Cre infection, luciferase reporter, 44 h | Potency, µM (titrated, usually from 41.8 µM), for inactives: top-dose activity change, negative = inhibition, most hits filed as inhibitors | 340,000 compounds, 3.4% hits; also: potency is read from the fitted curve at half-maximal effect; % is scaled to controls: 0 for no effect and ±100 for the full control effect
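Seed cells (1,000/well) for 4 h; treat with compound and infect with HCVcc-Cre, moi about 0.5. Incubate 44 h, then detect luciferase activity.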
Numbers without * were called inactive; i = inactive; ? = inconclusive; · = no result given; + = active, no number; [ ] = remark or other dose. Rows were chosen to be rich in hits. Some 21% of all compounds tested hit in one or more screens of this group. Unless noted, calls follow the shape of the dose curve; as a rule, active = well fitted inhibition curve with a large enough effect; inconclusive = small, poorly fitted or top-dose-only effect, or another doubt; inactive = no such curve, though single readings can be large or run the other way.

SMILES	Pf growth 96h	HCMV antiviral	CHX counter	Pf growth 48h	Shiga inhibitor	HCV inh
COc1ccccc1N1CCN(C(=S)Nc2ccc(F)cc2)CC1	?	-5	34*	2%	45*	-13%
Cc1ccc(C)c(N/C(N)=N/c2nc(C)cc(C)n2)c1	?	-21	5	12µM*	11	?
COC(=O)c1cc(C#N)c(N(C)Cc2ccccc2)nc1C	?	0	30*	·	37	5%
COc1ccc(-n2c(C)cc(C(=O)CN3C(=O)C(=O)N(Cc4ccccc4)C3=O)c2C)cc1	-14%	-17	4	?	10	-15%
CCCCn1c(SCC(=O)/C(C#N)=C(\C)N)nc2ccccc2c1=O	-22%	-73*	-4	?	12	?
COc1ccc(OCC(=O)Nc2ccc3c(c2)CCC3)cc1	-9%	-24	·	26%	·	2%
CCOP(=O)(c1ccc(N(C)C)cc1)C(O)c1c(Cl)cccc1Cl (stereo not drawn)	?	23	2	?	16	13%
Cc1ccccc1C(=O)Nc1nc2nc(-c3ccccc3)cc(=O)n2[nH]1	·	5	·	·	·	·
O=C(N/C(=C\c1ccccc1)C(=O)N1CCCCC1)c1ccco1	-13%	-4	-2	20%	-9	8%
Cc1cc(C)cc(N2C(=O)NC(=O)/C(=C\c3cccn3-c3ccccc3)C2=O)c1	?	-20	14*	19%	-4	?
Cc1ccc(COc2ccc3c(c2)OCO3)cc1	156%	-7	31*	198%	97*	5%
Cc1ccccc1OCC(=O)Nc1ccc(N2CCN(C)CC2)c(Cl)c1	10%	29	29*	33%	85*	-23%
Cn1cnnc1SCC(=O)Nc1ccccc1	0%	20	2	-23%	1	5%
CCCOP(=O)(c1ccc(N(C)C)cc1)C(O)c1ccc(Cl)cc1Cl (stereo not drawn)	13µM*	-9	-3	7.4µM*	-1	9%
Nc1ccc2c(c1)Cc1ccccc1-2	60%	8	34*	60%	64*	?
C[C@@H]1CN([C@H](C)CO)C(=O)c2cc(Br)cnc2O[C@H]1CN(C)C(=O)c1ccc(F)cc1	·	-9	·	·	·	·
O=[N+]([O-])c1ccc(C[n+]2cccc3c4ccccc4ccc32)cc1	17%	-81*	-6	14%	10	-29%
Cc1cc(C(=O)CSc2nc(N)cc(=O)[nH]2)c(C)n1CC1CCCO1 (stereo not drawn)	·	-9	·	·	·	?
Cc1ccc(OCCCC(=O)Nc2nccs2)cc1	?	13	23*	26%	42*	1%
CN(C)S(=O)(=O)c1cccc(C(=O)Nc2ccccc2Cl)c1	·	24	14	32%	25	?
Cc1cc(Br)c(OCc2ccc(C(=O)N/N=C/c3ccc[nH]3)cc2)c(Br)c1	10µM*	+	·	2.6µM*	·	-4%
O=C(OCC(=O)c1ccc[nH]1)c1ccc(S(=O)(=O)C(F)F)cc1	·	-28	·	·	·	·
O=C(Nc1nnc(SCc2ccccc2)s1)C1=COCCO1	43%	25	·	28%	·	?
CCOc1ccc(CCN2C(=S)N([C@@H](CC(C)C)CN3CCCC3CN3C(=S)NC[C@@H]3Cc3ccc(O)cc3)C[C@@H]2Cc2ccccc2)cc1 (stereo partly drawn)	·	-39	·	·	·	10µM*
Cc1ccc(OCC(=O)NCc2ccccn2)c(Br)c1	·	-13	31*	244%	78*	0%
SMILES	Pf growth 96h	HCMV antiviral	CHX counter	Pf growth 48h	Shiga inhibitor	HCV inh
CCOc1ccc(-n2cc(-c3ccccc3)c3c(N4CCC(C)CC4)ncnc32)cc1	·	-63*	·	·	·	·
Cn1c(SCc2ccccc2)nnc1-c1c[nH]c2ccccc12	-15%	26	21*	-17%	48*	-6%
CCCCN(C(=O)c1ccc2c(c1)NC(=O)CS2)c1ccccc1	-28%	-100*	·	?	·	?
C[C@@H]1O[C@@H](O[C@H]2CC[C@@H](O[C@H]3[C@H](O)C[C@H](c4ccc5c(c4O)C(=O)C4=C(C5=O)[C@@]5(O)C(=O)C[C@](C)(O[C@H]6CC[C@H](O[C@H]7C=CC(=O)[C@H](C)O7)[C@H](C)O6)C[C@@]5(O)C=C4)O[C@@H]3C)O[C@H]2C)C=CC1=O	·	·	-18	·	-21	·
CC(C)c1ccc(/C=C2\C(=O)N(CCN3CCOCC3)C(=S)N2C)cc1	-1%	-66*	22	-7%	-7	10µM*
CCOC(=O)c1ccc(N2CCN(c3cc(C)ccc3C)CC2)c(NC(=O)Nc2ccccc2)c1	·	-20	·	·	·	·
COc1ccc(OC)c(NC(=O)c2c(NCc3cccs3)sc3c2CCCCC3)c1	·	-7	·	·	·	·
CSc1cccc(NC(=O)CCC(=O)O)c1	18%	-1	7	17%	12	8%
CCCn1c(=O)c(C(=O)NCc2ccccc2)c(O)c2ccccc21	-23%	42	2	22%	1	?
CC(C)N1C(=O)S/C(=C\c2ccc(-c3ccc(Cl)c(C(=O)O)c3)o2)C1=O	158%	231	76*	116%	153*	10%
COc1ccc(C(C)(C)C)cc1NC(=O)c1ccccc1-n1cnnn1	·	0	·	·	·	-28%
Cn1cnc(S(=O)(=O)N2CCN(c3ccc(Cl)cc3)CC2)c1	?	-1	1	22%	-8	9%
CCOc1ccc(C(=O)C[n+]2cccc3cc(C)ccc32)cc1	7%	-81*	-3	8.3µM*	0	?
N#C/C(=C\C1CC=CCC1)c1nc2ccccc2[nH]1 (stereo not drawn)	·	-82*	27*	8.3µM*	48	?
C[C@H]1[C@H](C)CC[C@]2(C=O)CC[C@]3(C)C(=CC[C@@H]4[C@@]5(C)C[C@@H](O)[C@H](O)[C@@](C)(CO)[C@@H]5CC[C@]43C)[C@H]12	·	·	-7	·	11	·
Cc1nc(=O)c(-c2ccccc2)c(C)n1-c1ccc(C(=O)O)cc1	1.7µM*	-16	-4	-23%	23	21%
O=C(NC1CCc2ccccc21)c1cc(COc2c(F)cccc2F)on1 (stereo not drawn)	24%	-11	21*	7%	37	6%
C=CCNC(=S)NNC(=O)c1cc(O)ccc1O	4.7µM*	-32	-2	12%	-7	-5%
CN1CCN(/N=C/c2ccc(-c3ccccc3)cc2)CC1	29%	-85*	49*	80%	63*	-27%
Cc1ccc(C(C(=O)NCc2ccco2)N(C(=O)CNC(=O)c2cccs2)c2ccc(C)cc2C)cc1 (stereo not drawn)	?	77	16*	?	68*	-14%
Cc1cc(Br)ccc1NC(=O)CNC(=O)CSc1nccn1C	·	14	·	·	·	2%
O=C(N/C(=C\c1ccc(Cl)cc1)C(=O)N1CCOCC1)c1ccc([N+](=O)[O-])cc1	11%	55	15	?	21	6%
Cc1n[nH]c(=O)c2c(NC(=O)CSc3nc4ccccc4c(=O)n3CCCOC(C)C)oc(C)c12	6%	-98*	2	18%	-9	-5%
